Tau fibril ThT: qHTS for Inhibitors of Tau Fibril Formation, Thioflavin T Binding; recombinant tau K18 P301L, heparin-induced fibrillization, ThT fluorescence; Potency, µM (series often up to 57.4 µM), without a hit: at the highest dose activity, negative = inhibition, actives largely listed as inhibitors; 2.1% of 270,000 active; note: potency is the fitted concentration of half-maximal effect; nearly all actives have a fitted effect of over 55% in size
Target sequence (P10636 561-689 P618L limits assumed): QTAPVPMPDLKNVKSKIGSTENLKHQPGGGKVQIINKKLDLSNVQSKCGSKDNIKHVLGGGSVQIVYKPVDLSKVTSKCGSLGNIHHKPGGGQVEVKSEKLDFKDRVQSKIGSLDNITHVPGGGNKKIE
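Using a mix of unlabeled (15 uM) and Alexa 594-labeled (0.24 uM) tau K18 P301L, heparin-triggered fibrillization over 6 hr at 37 C was scored by ThT fluorescence.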
Coupling enz: qHTS Assay for Inhibitors of Fructose-1,6-bisphosphate Aldolase from Giardia Lamblia: Coupling assay counterscreen; coupling enzyme system counterscreen, AmpLite Red fluorescence; activity change, negative = inhibition, % at 58.2 µM, hits read low; 0.67% of 290,000 active; AID 2472, 2010; in the data active = activity change below about -30%
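Counterscreen of the coupled detection system alone, without aldolase: glyceraldehyde-3-phosphate coupling enzymes plus AmpLite Red readout. Compounds at 57.5 uM final, 10 min RT preincubation, 20 min RT reaction, fluorescence 525/598 nm.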
Tau fibril FP: qHTS for Inhibitors of Tau Fibril Formation, Fluorescence Polarization; K18 P301L tau heparin fibrillization, Alexa594 FP, 6 h; Potency, µM (series often up to 57.7 µM), inactives show at the highest dose activity, negative = inhibition, actives largely listed as inhibitors; 0.39% of 280,000 active; AID 1468, 2008; note: potency is the fitted concentration of half-maximal effect; nearly all actives have a fitted effect of over 55% in size
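Quantitative HTS format: compounds meet 15 uM recombinant K18 P301L tau and Alexa 594-tau tracer in 100 mM sodium acetate pH 7; 20 uM heparin triggers fibrillization at 37 C over 6 hr; FP gives the signal.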
Tau fluor cs: Counterscreen qHTS for Inhibitors of Tau Fibril Formation, Fluorescence Polarization; tau K18 P301L Alexa594 fluorescence, heparin fibrillization; Potency, µM (series often up to 57.7 µM), for inactives: top-dose activity change, negative = decrease; 0.93% of 280,000 active; AID 1463, 2008; note: potency is the fitted concentration of half-maximal effect; nearly all actives have a fitted effect of over 55% in size
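Human tau K18 P301L (15 uM unlabeled, 0.24 uM Alexa 594-labeled) in 100 mM sodium acetate pH 7 with 20 uM heparin, 6 hr at 37 C. ThT 30 uM added, 1 hr ambient; Alexa 594 FP and total fluorescence read at 555/632 nm.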
USP1-UAF1 inh: Inhibitors of USP1/UAF1: Primary Screen; recombinant USP1/UAF1, Ub-Rhodamine cleavage fluorescence; AID 743255, 2014; 0.23% of 390,000 active; Potency, µM (doses to about 57.1 µM), without a hit: at the top dose activity change, negative = inhibition, actives largely listed as inhibitors; note: potency is the fitted concentration of half-maximal effect; nearly all actives have a fitted effect of over 60% in size
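High-throughput fluorogenic screen: 1nM USP1/UAF1 complex, Ub-Rho substrate 150nM final, 50mM HEPES pH 7.8 with 0.5mM EDTA, 0.1 mg/ml BSA, 1mM TCEP and 0.01% Tween-20.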
* = called active by the depositor; [ ] = dose if it differs, or a comment. A selection: hits, their analogues and other compounds. The true share with any hit is near 2.3%. Unless noted, calls come from the whole dose curve; as a rule, active = well fitted curve in the direction sought with a large enough effect; inconclusive = small, poorly fitted or top-dose-only effect, or another doubt; inactive = no such curve, though single readings can be large; an effect the other way counts as inactive or inconclusive. % is set by controls: 0 for no effect and ±100 for the full control effect.

`Cc1ccc(NCc2ccccc2O)cc1` gave Tau fibril ThT -17%, Coupling enz -1, Tau fibril FP 18%, Tau fluor cs inconclusive and USP1-UAF1 inh -15%.
`O=C(/C=C/c1ccc(N2CCCCC2)c([N+](=O)[O-])c1)c1ccc(S(=O)(=O)N2CCCC2)cc1` gave Tau fibril ThT 10µM*, Coupling enz 1, Tau fibril FP inconclusive, Tau fluor cs -28% and USP1-UAF1 inh -19%.
COc1ccc2c(c1)c(CC(=O)Nc1c(C)cccc1C)c(C)n2C(=O)c1ccc(Cl)cc1 was read as Tau fibril ThT 5%, Tau fibril FP -13%, Tau fluor cs -4% and USP1-UAF1 inh -5%.
For COC(=O)c1ccc(C(=O)N(C)C2CCCN(Cc3ccccc3F)C2)nc1 (configuration not stated) the results were Coupling enz 2 and USP1-UAF1 inh -15%.
O=c1[nH]c(-[n+]2ccccc2)c(/C=N/NC([S-])=Nc2ccccc2)s1 was read as Tau fibril ThT 28µM*, Coupling enz -3, Tau fibril FP inconclusive, Tau fluor cs -23% and USP1-UAF1 inh -10%.
Screening COc1ccc2[nH]c(C)c(CCNC(=S)Nc3cccc(C)c3)c2c1 returned Tau fibril ThT inconclusive, Coupling enz 0, Tau fibril FP 15%, Tau fluor cs 16µM*[quencher] and USP1-UAF1 inh -10%.
Screening CO[C@]12C(COC(N)=O)C3=C(C(=O)C(C)=C(N)C3=O)N1CC1NC12 (some centres not stated) returned Tau fibril ThT -21%, Coupling enz -40*, Tau fibril FP -9% and Tau fluor cs -14%.
For COc1cccc(Cn2c(=O)c(-c3cccc(C#N)c3)nc3cnc(Nc4ccccc4)nc32)c1 the results were Coupling enz 2.
For COc1ccc([C@H]2Oc3cc(O)cc(O)c3C(=O)C2[C@@H]2C(=O)c3c(O)cc(O)cc3O[C@@H]2c2ccc(OC)cc2)cc1 (some centres not stated) the results were Tau fibril ThT inconclusive, Coupling enz -1, Tau fibril FP 18µM*, Tau fluor cs -29% and USP1-UAF1 inh -25%.
`COc1ccc(OC)c(N2C(=O)C(Cl)=C(N3CCCCC3)C2=O)c1` gave Tau fibril ThT 13µM*, Coupling enz 1, Tau fibril FP 16µM*, Tau fluor cs inconclusive and USP1-UAF1 inh -11%.
Screening O=C(Nc1ccccc1)Oc1ccc[nH]c1=O returned Coupling enz -44*, Tau fibril FP -20%, Tau fluor cs -27% and USP1-UAF1 inh inconclusive.
c1ccc(-c2csc(NNC3=NCCCCC3)n2)cc1 was read as Tau fibril ThT 25µM*, Coupling enz 0, Tau fibril FP 25µM*, Tau fluor cs inconclusive and USP1-UAF1 inh -16%.
Screening N#C/C(=C\c1ccc(N2CCOCC2)o1)C(=O)Nc1ccc(O)cc1 returned Tau fibril ThT 14µM*, Coupling enz -3, Tau fibril FP -2%, Tau fluor cs -22% and USP1-UAF1 inh inconclusive.
For [O-][N+](=Cc1ccccc1)c1ccc(Cl)cc1 the results were USP1-UAF1 inh -1%.
Screening COC(=O)C1=C(C(=O)OC)[C@@H]2N(C)c3ccc(OC)cc3[C@@]23C[C@@H](C(=O)OC)N(S(=O)(=O)c2ccc(C)cc2)C3=N1 returned Tau fibril ThT 1%[11.5 µM], Coupling enz 0, Tau fibril FP -1%[11.6 µM] and Tau fluor cs -8%[11.6 µM].
CCCCC(=O)Nc1nc(C)c(-c2csc(Nc3ccccc3OC)n2)s1 was read as Tau fibril ThT inconclusive, Coupling enz 2, Tau fibril FP 13%, Tau fluor cs 16µM*[quencher] and USP1-UAF1 inh -20%.
`Cc1ccc(-c2cc(-c3cccc(F)c3)n[nH]2)c(O)c1` gave Tau fibril ThT inconclusive, Coupling enz 0, Tau fibril FP inconclusive, Tau fluor cs inconclusive and USP1-UAF1 inh -15%.

High-throughput results as filed in PubChem BioAssay.
